Compound activity deposited in PubChem BioAssay by National Center for Advancing Translational Sciences (NCATS).
Sampled rows, rich in hits. Any-hit rate of the full collection: about 2.6%.
TGFb inhibitor: qHTS for Inhibitors of TGF-b | HepG2 CAGA-GFP TGF-b/SMAD3 reporter, GFP fluorescence, 18 h; TGF-beta stimulated, 500 pg/mL final | Potency, µM (top dose mostly 46.1 µM), without a hit: top-dose activity, negative = inhibition, actives largely listed as inhibitors | actives 1.2% (n = 410,000) | AID 588855, 2011; further: potency means the concentration at half of the fitted maximal effect; on the % scale 0 is the no-effect control and ±100 the full control effect; nearly all actives have a fitted effect of over 65% in size
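Read-out: total well GFP (ex488/em500-530) summed from mean per-cell fluorescence. Cells: HEPG2 CAGA-GFP, 1% FBS DMEM, 18 h at 37 degrees C with 500 pg/mL final TGF-beta. Unstimulated wells served as the full-inhibition control; stimulated DMSO wells = 0%.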
HepG2 viability: qHTS for Inhibitors of TGF-b: Cytotox Counterscreen. HepG2 CAGA-GFP viability, ATP luminescence, 18 h. Potency, µM (top dose mostly 46.1 µM), for inactives: at the top dose activity change, negative = cytotoxicity, most hits filed as cytotoxic. actives 0.76% (n = 410,000); further: potency means the concentration at half of the fitted maximal effect
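HepG2 CAGA-GFP cells (1000/well, DMEM with 1% FBS) received compound, then TGF-beta at 500 pg/mL final, and were incubated 18 hours at 37 degrees C. Viability was read by CellTiter-Glo luminescence. Media-only wells were set as complete cell-killing and DMSO as no toxicity.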
Giardia killer: Small Molecules that selectively kill Giardia lamblia: qHTS. Giardia lamblia trophozoite viability. activity change, % at 7.66 µM, hits read low. actives 0.15% (n = 340,000); in the data active means activity change below about -80%; inconclusive means between about -30% and that limit;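 further: parasites exposed to compound for two days anaerobically before the ATP read; on the % scale 0 is the no-effect control and ±100 the full control effect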
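Compounds were tested on trophozoites seeded at 100 cells/well and held 48 hrs at 37 deg C anaerobically. An ATP-based luminescent kit measured the remaining live cells.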
uPA surface inh: qHTS for Inhibitors of Cell Surface uPA Generation; cell surface uPA generation assay, qHTS; Potency, µM (titrated, usually from 38.3 µM), for the others: at the top dose activity change, negative = inhibition, most hits filed as inhibitors; actives 0.31% (n = 330,000); AID 540303, 2011; active means well fitted inhibition curve with a large enough effect; inconclusive means small, poorly fitted or top-dose-only effect; inactive means no such curve, though single readings can be large or run the other way; tested in mouse RAW 264.7 cells; further: potency means the concentration at half of the fitted maximal effect; on the % scale 0 is the no-effect control and ±100 the full control effect; nearly all actives have a fitted effect of over 55% in size
S2 tox: Viability Counterscreen for Primary qHTS for Inhibitors of ATXN expression | S2 cells (HEK-293 line with an ATXN2-luciferase reporter) viability, CellTiter-Fluor protease fluorescence, 24 h | AID 651635, 2014 | Potency, µM (highest dose often 56.7 µM), usual class: cytotoxic | actives 0.49% (n = 400,000); further: potency means the concentration at half of the fitted maximal effect; nearly all actives have a fitted effect of over 40% in size
ATXN2 expr inh: Primary qHTS for Inhibitors of ATXN expression; HEK-293 ATXN2-luciferase reporter, luminescence, 24 h; Potency, µM (titrated, usually from 57 µM), for inactives: at the top dose activity change, negative = inhibition, usual class: inhibitors; actives 0.72% (n = 360,000); AID 1745845, 2022; further: potency means the concentration at half of the fitted maximal effect; on the % scale 0 is the no-effect control and ±100 the full control effect; nearly all actives have a fitted effect of over 55% in size
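qHTS (up to 57 uM final) was run with 24 h compound exposure of reporter cells at 37 °C. Each well was multiplexed: SteadyGlo luminescence measured ATXN2-luciferase expression after a fluorogenic Gly-Phe-AFC viability readout (25 uM final).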
An asterisk follows results filed as active; ! = not active in a repeat. Unless noted, the call rests on the fitted dose curve; in most records, active means well fitted curve in the direction sought with a large enough effect; inconclusive means small, poorly fitted or top-dose-only effect, or another doubt; inactive means no such curve, though single readings can be large; an effect the other way counts as inactive or inconclusive.

Results for Cc1ccc(C(=O)Nc2cccc(C(=O)O)c2)cc1 ?
TGFb inhibitor: 5%; HepG2 viability: -24%; Giardia killer: inconclusive; uPA surface inh: -9%; S2 tox: inactive; ATXN2 expr inh: 2.5µM*

Results for CCOc1cccc(C2C=C(c3ccc4c(c3)OCO4)NC(c3ccccc3Cl)N2)c1O (stereo not drawn) ?
TGFb inhibitor: inconclusive; HepG2 viability: -27%; Giardia killer: inconclusive

What do the screens show for `CCOc1ccc(NC(=O)Nc2cccc(C(=O)O)c2)cc1`?
TGFb inhibitor: -13%; HepG2 viability: -55%; Giardia killer: inconclusive; uPA surface inh: -14%; S2 tox: inactive; ATXN2 expr inh: 1µM*

Results for COc1ccc(OC)c(-c2cnc(OC(C)(C)C)nc2OC(C)(C)C)c1 ?
TGFb inhibitor: inconclusive; HepG2 viability: -13%; Giardia killer: -14; uPA surface inh: 2.2µM*; S2 tox: inactive

Results for C/C(CCc1ccc2c(c1)OCO2)=N\NC(=S)NC(C)C ?
TGFb inhibitor: inconclusive; HepG2 viability: -71%; Giardia killer: -11; uPA surface inh: 5%; S2 tox: 7.1µM*; ATXN2 expr inh: 7.9µM*

How did CCCC(=O)NC(c1ccc(N(C)C)cc1)c1ccc2cccnc2c1O (stereo not drawn) do in these assays?
TGFb inhibitor: 2.5µM*; HepG2 viability: -52%; Giardia killer: 7; uPA surface inh: -17%; S2 tox: inactive; ATXN2 expr inh: inconclusive

How did CN1C/C(=C/c2ccccc2[N+](=O)[O-])C(=O)/C(=C\c2ccccc2[N+](=O)[O-])C1 do in these assays?
TGFb inhibitor: 3.2µM*; HepG2 viability: -32%; Giardia killer: 14; uPA surface inh: -4%; ATXN2 expr inh: inconclusive

Results for O=C(NC1CCC(n2cc(C(=O)NC3CC3)nn2)CC1)C(=O)c1ccccc1 (stereo not drawn) ?
S2 tox: inactive

Results for CC1CN(CCC(=O)NC(c2cccnc2)C(F)(F)F)Cc2cc(Cl)ccc2O1 (stereo not drawn) ?
S2 tox: inactive

What do the screens show for `FC(F)(F)c1ccc(Cl)c(NC(=S)N/N=C/c2ccccc2C(F)(F)F)c1`?
TGFb inhibitor: 0%; HepG2 viability: -72%; Giardia killer: 0; uPA surface inh: 6%; S2 tox: inactive; ATXN2 expr inh: 0%

How did N#Cc1ccc(/C=C2/C=Cc3ccccc32)cc1 do in these assays?
TGFb inhibitor: -20%; HepG2 viability: 5%

How did COc1ccccc1-c1ccnc(-n2ncc(C(=O)NCCc3ccccn3)c2C)n1 do in these assays?
S2 tox: inactive

How did O=C(Nc1ccc(Cl)cc1Cl)c1cnn2c1NC(=C1CC1)C=C2C(F)F do in these assays?
TGFb inhibitor: 1%; HepG2 viability: -1%

Results for O=C1CSC(=S)N1Cc1cccnc1 ?
TGFb inhibitor: 7.9µM*; HepG2 viability: -26%; Giardia killer: -8; uPA surface inh: -14%; S2 tox: inconclusive; ATXN2 expr inh: inconclusive

Results for COc1ccccc1C(=O)Nc1nc2cc3c(cc2s1)OCO3 ?
TGFb inhibitor: -13%; HepG2 viability: -25%; Giardia killer: 17; uPA surface inh: -2%; S2 tox: inactive; ATXN2 expr inh: 2%

Results for COc1ccc(CNC(=O)CN(c2ccc(C)cc2)S(=O)(=O)c2c(C)n[nH]c2C)cc1 ?
TGFb inhibitor: inconclusive; HepG2 viability: -23%; S2 tox: inactive; ATXN2 expr inh: 7%
